# PI5P4K alpha inh: inhibitors of human PI5P4K alpha; PI5P4Kalpha enzyme, ADP-Glo luminescence, 60 min; stronger effect = lower value; AID 652105; P48426; max response, %; actives 1.2% (n = 330,000); active = max response of -50% or lower; inconclusive = between -30% and -50%; inactive = -30% or higher; also: value at the top dose of about 77 µM
#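 ADP-Glo luminescence end-point after a 60 min room-temperature kinase reaction. PI5P4Kalpha and substrate in HEPES pH 7.4 buffer with EGTA, 0.1% CHAPS and 5% DMSO; ATP at 5 microM final.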
# APEX1 inh: inhibitors of human APE1 endonuclease | actives 0.35% (n = 350,000) | Potency, µM (series often up to 65.8 µM), inactives show top-dose activity change, negative = inhibition, actives largely listed as inhibitors | recombinant APE1, TAMRA/BHQ-2 abasic DNA cleavage fluorescence | AID 2517 | P27695;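 also: potency is read from the fitted curve at half-maximal effect; plate controls were vehicle for no effect and reference inhibitor for full effect; nearly all actives have a fitted effect of over 55% in size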
#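 APE1 at 0.75 nM preincubated 15 min at room temperature with compound. Reaction then started with 50 nM double-stranded THF-abasic substrate labelled with TAMRA/BHQ-2, and 525/598 nm fluorescence read kinetically. Activity taken as third-minus-first read difference, normalized to DMSO and NSC13755 controls.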
# RECQ1 helicase: blocks DNA unwinding by human RECQ1 | Potency, µM (doses to about 57.3 µM), inactives show top-dose activity, negative = inhibition, actives largely listed as inhibitors | AID 2549 | actives 0.54% (n = 240,000) | RECQ1 DNA unwinding, red fluorescence kinetic read;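 also: potency is read from the fitted curve at half-maximal effect; plate controls were vehicle for no effect and no enzyme for full effect; nearly all actives have a fitted effect of over 30% in size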
#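 50 nM RECQ1T1 preincubated 15 min with compound in Tris pH 8.0 buffer with MgCl2, DTT, Tween-20 and 2.5 ug/ml poly(dI-dC); started with 200 nM TAMRA/BHQ-2 forked duplex and 2 mM ATP. Unwinding read as fluorescence (525/598 nm), two reads 2 h apart.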
# GCN5L2 inh: inhibitors of human GCN5L2 histone acetyltransferase | AID 504327 | Potency, µM (highest dose often 58.9 µM), without a hit: at the highest dose activity change, negative = inhibition, hits mostly inhibitors | GCN5L2 HAT assay, ThioGlo1 CoA-SH fluorescence | actives 0.21% (n = 390,000) | Q92830; also: potency is read from the fitted curve at half-maximal effect
#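 GCN5L2 (20 nM) in 50mM HEPES pH 7.5, 0.1mM EDTA, 0.01% Tween-20 preincubated 15 min with compounds at room temperature. Reaction started with H3(1-25) 75uM, acetyl-CoA 70uM, ThioGlo1 50uM; CoA-thiol fluorescence (Ex340/Em540) read at 0 and 20 min.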
# FEN1 inhibitor: human FEN1 inhibition | P39748 | Recombinant FEN1 flap cleavage, fluorescence, 15 min | Potency, µM (top dose mostly 114 µM), without a hit: at the top dose activity change, negative = inhibition, actives largely listed as inhibitors | actives 0.35% (n = 390,000) | AID 588795; also: potency is read from the fitted curve at half-maximal effect; nearly all actives have a fitted effect of over 65% in size
# Target sequence (P39748 whole entry, looked up): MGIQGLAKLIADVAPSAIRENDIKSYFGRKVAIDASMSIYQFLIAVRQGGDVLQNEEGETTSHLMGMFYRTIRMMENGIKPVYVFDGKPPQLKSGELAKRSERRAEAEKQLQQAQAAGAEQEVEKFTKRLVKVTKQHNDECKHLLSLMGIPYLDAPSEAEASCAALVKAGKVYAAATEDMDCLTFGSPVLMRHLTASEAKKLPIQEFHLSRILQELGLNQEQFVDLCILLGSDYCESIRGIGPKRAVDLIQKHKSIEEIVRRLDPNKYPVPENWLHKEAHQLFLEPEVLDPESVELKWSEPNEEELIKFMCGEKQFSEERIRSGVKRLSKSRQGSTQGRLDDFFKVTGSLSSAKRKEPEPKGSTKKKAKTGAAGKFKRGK
#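 Compounds are tested as a concentration series against 10 nM FEN1; after a 15 min room-temperature preincubation, 50 nM substrate starts cleavage, with plate reads at 0 and 15 min. Normalized responses are fitted by a Hill equation.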
# BLM helicase inh: inhibitors of human Bloom syndrome helicase BLM. actives 0.2% (n = 350,000). Potency, µM (highest dose often 56.1 µM), without a hit: top-dose activity change, negative = inhibition, actives largely listed as inhibitors. recombinant BLM DNA unwinding, fluorescence dequenching. AID 2528. P54132;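 also: potency is read from the fitted curve at half-maximal effect; plate controls were vehicle for no effect and no enzyme for full effect; nearly all actives have a fitted effect of over 35% in size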
# ADP-Glo counter: ADP-Glo luciferase interference, PI5P4K counter-screen. shares compounds with PI5P4K alpha inh. Potency, µM (series often up to 76.9 µM), for the others: at the top dose activity change, negative = inhibition, most hits filed as inhibitors. ADP-Glo detection counter-screen, luciferase luminescence, no enzyme. 1,100 tested, under 10 active. AID 743285
# Numbers without * were called inactive; i = inactive; ? = inconclusive; / = no result given. Rows were chosen to be rich in hits. Some 1.5% of all compounds tested hit in one or more screens of this group. Unless noted, calls follow the shape of the dose curve; as a rule, active = well fitted curve in the direction sought with a large enough effect; inconclusive = small, poorly fitted or top-dose-only effect, or another doubt; inactive = no such curve, though single readings can be large; an effect the other way counts as inactive or inconclusive. Unless noted, % is scaled to controls: 0 for no effect and ±100 for the full control effect.
SMILES,PI5P4K alpha inh,APEX1 inh,RECQ1 helicase,GCN5L2 inh,FEN1 inhibitor,BLM helicase inh,ADP-Glo counter
Cc1ccc(C2CC(=O)N3CN(Cc4ccco4)CSC3=C2C#N)cc1 (stereo not drawn),/,12.7%,i,-20.1%,-11.1%,-6.6%,/
Cc1cc(Oc2ccc(C#N)cc2)nc(NCc2ccccc2)n1,-51.1*,1.1%,6.1%,-0.4%,-15.2%,-3.8%,1.4%
CCOC(=O)c1c(NC(=O)c2ccoc2C)sc(C)c1C,8.0,6.7%,4.7%,-7.7%,-9.2%,-3.3%,/
CS(=O)(=O)Nc1ccc(C2=NN(C(=O)c3ccco3)C(c3cccc(F)c3)C2)cc1 (stereo not drawn),-65.1*,-4.8%,-14.6%,-8.7%,-13.3%,-5.6%,0.0%
O=S1(=O)CC(N2CCSCC2)CN1Cc1cn(Cc2ccc(F)cc2)nn1 (stereo not drawn),-28.0,/,/,/,/,/,1.8%
CN(C)c1ccc(-c2ccc(C3C4C=CCCC4(C)C(=O)N3Cc3ccccc3)c(F)c2)cc1 (stereo not drawn),/,-5.2%,-19.4%,/,2.7%,-15.3%,/
O=C(NCCCc1nc2ccccc2n1CCOc1ccccc1)C1CCCCC1,/,/,/,/,-1.8%,/,/
CCC[C@@H]1CC2=CC(=O)CC[C@]2(C)[C@H]2CC[C@@]3(C)[C@@H](CC[C@@]34CCC(=O)O4)[C@H]12,/,-3.5%,-13.9%,23.4%,/,1.7%,/
O=C(COc1ccc([N+](=O)[O-])cc1)Nc1cccnc1,-54.1*,-1.5%,i,-0.1%,4.0%,-2.9%,-1.7%
S=C(NCc1ccccc1)N1CCc2ccccc2C1,-93.2*,12.9%,-5.7%,-7.4%,-0.3%,1.3%,6.1%
COc1ccc2c(c1)C=C(CN1CCN(Cc3ccccc3C)C(CCO)C1)CO2 (stereo not drawn),-1.5,15.1%,/,-7.4%,-26.7%,-5.7%,-0.3%
CC(=O)c1ccc(NC(=O)c2cnn3ccccc23)cc1,-76.1*,5.1%,-8.6%,-16.2%,-4.8%,3.8%,-8.4%
Cc1cccc2cc(CN(Cc3cccnc3)C(=S)NCCCN(C)C)c(=O)[nH]c12,-52.9*,0.8%,-11.0%,0.2%,-10.3%,-9.6%,-2.6%
O=C(Nc1ccc(Cl)cc1)Nc1ccccc1CC[N+](=O)[O-],-78.9*,-4.5%,-0.9%,-2.4%,-13.6%,-7.0%,-3.3%
Nn1cc(Br)c(=O)[nH]c1=O,/,?,i,6.3%,/,/,/
O=C(O)CCCCCn1c(SCC(=O)c2ccc(O)c(O)c2)nc2ccsc2c1=O,7.9,?,-20.1%,-4.2%,-18.8%,2.2%,/
O=C(NCc1ccco1)c1ccc([N+](=O)[O-])o1,-63.5*,?,?,-18.7%,-19.5%,?,0.9%
COc1cc(/C=C2/C(=O)NN(c3ccc(Cl)cc3)C2=O)cc(OC)c1O,-3.0,16.3%,/,1.2%,-10.5%,-6.6%,/
CCOc1ccc(-n2cc(-c3ccccc3)c3c(N4CCC(C)CC4)ncnc32)cc1,/,/,/,-18.4%,-11.0%,-5.1%,/
O=C(COc1ccccc1)Nc1cccc(-c2ccc(N3CCOCC3)nn2)c1,-13.0,18.1%,/,-3.2%,4.6%,/,-14.3%
Cc1c(OCC(F)(F)F)ccnc1CS(=O)c1nc2ccccc2[nH]1 (stereo not drawn),-66.9*,3.2%,24.7%,-8.3%,-4.7%,-9.6%,-4.0%
O=C1CN(CCN2CC(=O)NC(=O)C2)CC(=O)N1,/,/,/,/,-0.5%,/,/
CN(CC(=O)Nc1cccc(F)c1)C(=O)c1cccc(-n2cccc2)c1,-81.9*,3.36µM*,/,?,-13.8%,/,3.8%
Cc1c(C(=O)O)sc2ncnc(N3CCCCC3C)c12 (stereo not drawn),/,0.3%,-0.6%,-1.7%,-3.7%,-1.3%,0.1%
CCc1sc(-c2cc3ccccc3oc2=O)nc1-c1ccc(C)cc1,/,/,/,/,-17.2%,/,/
